Each structure is given as a SMILES string. The campaign covered roughly 69,000 compounds. About 8,600 (12%) showed an effect of 50% or more. The sample holds strong results, similar compounds and a random draw of the others, so the mix is not that of the screen.

The subject of this experiment is Plasmodium berghei. Description: Screen against P. berghei liver stage (PbLuc), transformed with Luciferase, at 10uM. It counts as functional, HepG2. Conditions: tested at 10 uM.
On to `O=C(Cn1ccc2cc(Br)ccc21)NCc1ccc(C(=O)O)cc1`, for which the INHIBITION is reported as 13.5%.

On to `COc1cccc(C2(C(=O)NC3CCc4nccn4C3)CCCC2)c1` (configuration not stated), for which the INHIBITION stood at 34.6%.

As to `CC(C)C(CNC(=O)NCc1cc[nH]n1)N1CCOCC1` (configuration not stated), the INHIBITION was determined as -1.6%.

For `CC(NC(=O)C1CC1)C(=O)N(C)Cc1ccsc1` (configuration not stated), the INHIBITION was 16.1%.

Turning to `COc1cc(C(=O)O)cc(I)c1OCC(=O)NCCc1ccccc1`, the INHIBITION is 25.5%.

Take `CC1=NN(c2ccc(C(=O)OCCNC(=O)c3ccncc3)cc2)CC1`: the INHIBITION is recorded as -17.8%.

On to `CC(C)CCCC1CN(C(=O)c2cnc[nH]2)CCO1` (configuration not stated), for which the INHIBITION was -10.5%.

In the case of `CCc1ncc(CN2CCC(Oc3ccccc3OC)CC2)cn1`, the INHIBITION turned out to be -40%.

As to `COc1ccc(CC2(CO)CCN(c3cc(N)ncn3)CC2)cc1`, the INHIBITION was 26.8%.

For the compound `O=C(CCc1ccc(-c2ccccc2)[nH]1)N1CCCC(n2ccnc2)C1` (configuration not stated), the INHIBITION is 3.5625%.

`O=S1(=O)c2ccccc2C2(CCN(Cc3ccccc3)C2)N1CC1CC1` (configuration not stated): the INHIBITION is 81.3%.

Consider `CNC(=O)C1CN(C(C)C)CCN1c1nc(C)cc(C)n1` (configuration not stated), for which the INHIBITION amounted to 3.48%.

On to `Cc1cnc(CN(C)C2CCN(CCCc3cnn(C)c3)C2)o1` (configuration not stated), for which the INHIBITION is 48.2%.

On to `Cc1cccnc1N1CCN(C(=O)C(C)n2ccnc2C(C)C)CC1` (configuration not stated), for which the INHIBITION stood at 17.9%.

Consider `Cc1ccc(CN2CCn3c(C(=O)N(C)C)cnc3C2)s1`, for which the INHIBITION came out at 42.1%.

As to `CC(C)c1cc(C2CCN(C(=O)Cn3nc4ccccc4n3)CC2)[nH]n1`, the INHIBITION came out at 53.2%.

For `COCc1cccc(C(=O)N2C[C@@H]3CC[C@H]2CN(Cc2cscn2)C3)n1`, the INHIBITION is on record as -38.6%.

As to `CC(=O)N1CCCC(c2nc(N(C)C)ncc2-c2ccccc2)C1` (configuration not stated), the INHIBITION is 9.98%.

In the case of `O=C(c1cnc2n1CCN(Cc1ccccc1)C2)N1CCCC1`, the INHIBITION is on record as 17.1%.

Regarding `CN1CCN(Cc2ccccc2CNC(=O)c2ccc(Br)cc2)CC1`, the INHIBITION is 33.2%.

With `COCCN1CCN(Cc2nc3c(s2)CCCC3)[C@H]2CS(=O)(=O)C[C@H]21`, the INHIBITION is reported as -27.6%.

For the compound `Cc1ncsc1CCC(=O)N1CCn2cccc2C1c1cccnc1` (configuration not stated), the INHIBITION was determined as 59.1%.

On to `CC(O)c1cnn(-c2ccccc2)c1` (configuration not stated), for which the INHIBITION is on record as -6.04%.

As for `Cc1nc(NC2CCCC2)cc(C2CCN2c2ncccn2)n1` (configuration not stated), the INHIBITION was determined as 26.7%.

`CCN(CC)[C@@H]1CN(C(=O)c2ccnnc2)[C@@H]2CCCO[C@H]12`: the INHIBITION is recorded as -62.8%.

Take `CC(=O)N1[C@H](Cn2cncn2)C[C@@H]2CN(c3ncc(F)cn3)CC[C@@H]21`: the INHIBITION is recorded as 21.3%.

Take `CC(=O)N(C)Cc1cncc(C2CCCN2C2CCOCC2)n1` (configuration not stated): the INHIBITION is reported as 15.925%.

With `CCS(=O)(=O)N1CCC2(CC1)CN(c1cccnc1)C(=O)CO2`, the INHIBITION stood at 45.7%.

For `COC1CCN(c2ccc(F)cc2CN(C)C(=O)c2cc[nH]n2)CC1`, the INHIBITION was determined as -74.8%.

In the case of `Cc1cc(NC2CCc3nc(C(C)C)nn3C2)n2ncnc2n1` (configuration not stated), the INHIBITION stood at 49.1%.

`CCSCCC(=O)N1CCc2[nH]nc(COc3ccccc3)c2C1`: the INHIBITION turned out to be 10.9%.

For `Cc1ccc(S(=O)(=O)N2C[C@H]3C[C@H](NC(=O)c4cnn(C)c4)[C@H]3C2)cc1`, the INHIBITION stood at 78.5%.

Turning to `Cc1cc(CCC(=O)NCc2ncc[nH]2)ccc1Br`, the INHIBITION came out at 54.8%.

As for `NCCn1nc(C2CCN(Cc3ccc(Cl)c(Cl)c3)C2)c2nccnc21` (configuration not stated), the INHIBITION came out at 71.1%.

Take `O=C(Cn1cccnc1=O)NC(Cc1ccsc1)c1cccnc1` (configuration not stated): the INHIBITION came to 14.7%.

Take `Cc1ccc(OCCC(=O)NC2CCc3nccn3C2)cc1` (configuration not stated): the INHIBITION is 22.1%.

For `Cc1cc(CN2CCN(C(=O)CCc3ccco3)CC2)on1`, the INHIBITION came out at 14%.

For the compound `Cc1ccnc(N2CCC(C(N)=O)CC2)n1`, the INHIBITION was 63.4%.

For the compound `CC(Cn1cccn1)NC(=O)C1=Cc2ccccc2OC1` (configuration not stated), the INHIBITION is given as -40.7%.

Turning to `CCc1nnc2n1CCN(C(=O)c1cc(Cl)c[nH]1)C2`, the INHIBITION is 24.39%.

On to `CC(c1ccncn1)N(C)Cc1cc2cc3c(cc2[nH]c1=O)OCO3` (configuration not stated), for which the INHIBITION is reported as 58.7%.

`COc1cc(N2CC[C@@H](O)[C@@H]2Cc2cccnc2)ncn1`: the INHIBITION stood at 85.8%.

On to `c1cc(CN2CCCC3(CCN(CC4CCCO4)CC3)C2)n[nH]1` (configuration not stated), for which the INHIBITION was determined as 47.5%.

Regarding `CCn1ncc2c(C(F)(F)F)cc(-c3cnn(C)c3)nc21`, the INHIBITION is reported as 19.55%.

For `CN(C(=O)NCC1(CN2CCOCC2)CCCCC1)C1CC1`, the INHIBITION was 0.0944%.

For `CCNC(=O)[C@@H]1C[C@H](N)CN1C(=O)CCc1ccccc1Cl`, the INHIBITION was determined as -6.83%.

For `CC1CC(=O)c2cc(C(=O)N3CCOCC3)c(=O)[nH]c2C1` (configuration not stated), the INHIBITION was found to be 13.9%.

As to `C=Cc1ccc(C(=O)N2CCCC(Nc3ccccc3)C2)cc1` (configuration not stated), the INHIBITION is given as 50.3%.

For `Cn1ccnc1CN1CCCC1c1noc(C2CC2)n1` (configuration not stated), the INHIBITION was determined as 7.64%.

Turning to `CCCC(=O)N1CCc2c(CNS(C)(=O)=O)cncc2C1`, the INHIBITION was determined as 13.5%.

Consider `O=C(C1CC1)N1CCC2(CCN2Cc2ccc(F)cc2)C1` (configuration not stated), for which the INHIBITION was 9.97%.

In the case of `O=C(NCC1CCN(CCc2ccccc2)C1)NCC1(O)CCC1` (configuration not stated), the INHIBITION is given as 53.8%.

`CC(C)c1nc(C2CCCN(C(=O)CCn3cncn3)C2)no1` (configuration not stated): the INHIBITION is 31.2%.

For the compound `Cc1cnc(CNC(=O)CCCn2cnc3ccccc3c2=O)cn1`, the INHIBITION was found to be 34.6%.

Consider `CCOCCCNC(=O)c1nnn(Cc2ccccc2)c1OC`, for which the INHIBITION was 13.5%.

With `CN(C)C1CCC2(CCN(Cc3nccn3C)CC2)c2ccccc21` (configuration not stated), the INHIBITION amounted to 66.3%.

For `Cc1nc(CN(C)C2CCN(CC(=O)N3CCOCC3)C2)no1` (configuration not stated), the INHIBITION came out at 17.3%.

`CSCC(=O)N1CCCC(CCC(=O)N(C)CCc2ccccn2)C1` (configuration not stated): the INHIBITION is given as 29.2%.

As to `Cc1ccc(CNCC2CCN(CC(O)c3ccccc3)CC2)o1` (configuration not stated), the INHIBITION stood at -23.8%.

`O=C(Nc1cccnc1N1CCCC1)C1CCS(=O)(=O)C1` (configuration not stated): the INHIBITION stood at -7.35%.

With `Cc1cnc(CNC(=O)[C@@]23CCO[C@@H]2CCN(C2CCCC2)C3)cn1`, the INHIBITION stood at 18.6%.

In the case of `O=C(c1ccc(-n2cccn2)nc1)N1CCCC(c2cnccn2)C1` (configuration not stated), the INHIBITION came out at -50.3%.

In the case of `Cc1cc(CN2CCN(C(=O)NC(C)c3ccncc3)CC2)on1` (configuration not stated), the INHIBITION stood at 14.9%.

`Cc1cccc2c(=O)c(C(=O)N3CCCC4(CN(C)C(=O)O4)C3)c[nH]c12` (configuration not stated): the INHIBITION is given as 60.1%.

Take `O=C(c1ccno1)N1CCOC[C@H](Oc2ccccc2)C1`: the INHIBITION was determined as 25.3%.

Consider `CNC(=O)c1cc(C)n(-c2cccc(OC)c2)c1C`, for which the INHIBITION turned out to be -3.2%.

On to `CNC(=O)[C@@H]1C[C@H]2CN(C(=O)c3ccco3)C[C@H]2N1C(C)C`, for which the INHIBITION came out at 16.4%.

These data come from ChEMBL document CHEMBL4513216, “Probing the Open Global Health Chemical Diversity Library for Multistage-Active Starting Points for Next-Generation Antimalarials” (ACS Infect Dis, 2020).
